Data reported in ChEMBL document CHEMBL4513216, “Probing the Open Global Health Chemical Diversity Library for Multistage-Active Starting Points for Next-Generation Antimalarials” (ACS Infect Dis, 2020).
Out of some 68,000 compounds screened, about 2,700 (4%) showed an effect of 50% or more. What follows is part of a selection rich in strong results, with near analogues and random picks from the rest.

System: Plasmodium berghei
Experiment: Screen against P. berghei liver stage (PbLuc), transformed with Luciferase, at 2uM
Format: functional, HepG2
Conditions: tested at 2 uM

| SMILES | INHIBITION [%] |
| --- | --- |
| Cn1ccc2ccnc(CC3CN(C(=O)c4cscn4)C3)c21 | 52.82 |
| Cc1nc(C)n(CC2CCCCN2CC(=O)Nc2ccncc2)n1 (stereo not drawn) | 51.21 |
| CO[C@@H]1CCN(C(=O)Cc2ccc(F)cc2)[C@@H]1Cc1cccnc1 | -16.75 |
| O=C1CCC2(CCCN(C(=O)Cc3ccccc3)C2)N1 (stereo not drawn) | 60.05 |
| O=C1N(CCCc2ccccc2)CCCC12CCN(C(CO)CO)C2 (stereo not drawn) | 7.13 |
| Cc1nc(COCc2cnc3n2CCN(CC2CCC2)C3C)cs1 (stereo not drawn) | 25.35 |
| NC(=O)CCC1CCCN(c2ccnc3cc(F)ccc23)C1 (stereo not drawn) | 1.01 |
| Cc1cccc(CNC(Cc2ccsc2)c2nccs2)n1 (stereo not drawn) | 24.13 |
| NC(=O)C(Cc1ccccc1)NS(=O)(=O)Cc1ccccc1Cl (stereo not drawn) | -7.47 |
| Cc1ccc(C(=O)N2CCC3(CCN(Cc4ccccn4)C3=O)C2)cn1 (stereo not drawn) | 17.64 |
| CCOc1ncnc2c1CCN(S(=O)(=O)c1ccccc1)CC2 | 55.07 |
| Cn1cc(CN2CCOC(c3cccc(-c4cncnc4)n3)C2)cn1 (stereo not drawn) | 0.12 |
| COCCCNC(=O)C(C)n1nc(-c2ccco2)cc(N)c1=O (stereo not drawn) | -1.32 |
| O=C(NCC(F)(F)F)C1CCCN(Cc2ccno2)C1 (stereo not drawn) | 20.32 |
| Cc1cnc(CN(C)Cc2cccc(OC(F)(F)F)c2)cn1 | 8.59 |
| CCOc1cc2c(cc1CNC(Cc1cccs1)c1nccs1)OCO2 (stereo not drawn) | -52.9 |
| Cc1cc(N(C)C)nc(NC2CCc3nc(C)nn3C2)n1 (stereo not drawn) | 13.28 |
| O=C(CCc1cccc(Cl)c1Cl)N1CCOCC1c1ncon1 (stereo not drawn) | 58.52 |
| Cc1ccc(NC(C)(C)c2nnnn2-c2ccc(Cl)cc2)c(C)c1 | -0.62 |
| CC(=O)c1ccc(CNC(=O)c2cc(C#N)cn2C)nc1C | -2.44 |
| Cc1cc(CS(=O)(=O)NC2CCCc3ccccc32)on1 (stereo not drawn) | 57.34 |
| Cc1ccc(C(=O)NC2CCN(C(=O)Nc3ccccn3)CC2)o1 | 20.11 |
| CN(C)S(=O)(=O)N1CC[C@]2(C[C@H](OCc3ccncc3)CO2)C1 | 9.65 |

| SMILES | INHIBITION [%] |
| --- | --- |
| CC(C)OC(=O)N1CCCCC1CCn1cccn1 (stereo not drawn) | 29.71 |
| Cc1ccccc1C1CCCN(C(=O)c2c[nH]c(=O)c(Cl)c2)C1 (stereo not drawn) | 23.16 |
| Cc1ccnn1CC(=O)N1CCN(C2CCc3ccccc3C2)CC1 (stereo not drawn) | 46.02 |
| CN1CCCC2(CCN(S(=O)(=O)c3c(Cl)nc4sccn34)C2)C1=O (stereo not drawn) | 66.11 |
| CC(C)c1nn(C)c(N(C)C)c1CNCCC(=O)NC1CCCC1 | -0.64 |
| CN(C)Cc1cn(-c2ccccc2C(=O)NCC2CCCCN2C)cn1 (stereo not drawn) | 87.38 |
| Cc1ccn(CCC(=O)NCCc2ccco2)n1 | -0.14 |
| O=C(CC1=CCCCC1)N1CCC(Cn2cc(CCO)nn2)CC1 | -8.21 |
| NS(=O)(=O)CCNC(=O)c1nnn(-c2ccccc2)c1C1CC1 | 2.39 |
| CC(C)(C)c1cn(C2CCN(C(=O)c3cnccn3)CC2)nn1 | 50.4 |
| CCN(C)C[C@@H]1CN(C(=O)c2cc(C(F)(F)F)n[nH]2)C[C@@H]1CO | 51.9 |
| c1cn(Cc2ccc(N3CCCN(C4CCCC4)CC3)nc2)cn1 | 4.63 |
| Nc1nc(NCCc2[nH]nc3c2CCCC3)cc(N2CCOCC2)n1 | 67.28 |
| CCS(=O)(=O)N1CCc2cc(C(=O)N(C)C)c(NCC3CC3)nc2CC1 | 27.08 |
| CCCn1nc(C)c(CNC(=O)c2snnc2C)c1C | 32.26 |
| Cc1nc(CCNC(=O)NC(C)Cn2cccn2)cs1 (stereo not drawn) | 38.76 |
| COc1cc(F)cc(NC(=O)NCc2cccc(N(C)C)n2)c1 | 23.92 |
| Cc1nc(N2CCOCC2)nc2c1COCC21CCN(CC2CC2)C1 (stereo not drawn) | -27.12 |
| Cc1ccc(C)c(C(=O)Nc2ccc(OC3CCN(C)CC3)cc2)c1 | 29.71 |
| CCN(CC)C1(Cc2cc(COC)on2)COC1 | 52.36 |
| Cc1nc(C)n(CC2CCCN(c3ccc(C#N)cn3)C2)n1 (stereo not drawn) | 13.24 |
| CCNC(=O)NC(C)(C)C(=O)NCCc1csc2ccccc12 | 32.03 |
| COc1ccc(SC(C)C(=O)N2CCC(O)CC2)cc1 (stereo not drawn) | -0.39 |

| SMILES | INHIBITION [%] |
| --- | --- |
| Cn1cc(CN2CCCC3(COCCN(c4cccnc4)C3)C2)cn1 (stereo not drawn) | 18.15 |
| COCCN1CCCC2(CCN(c3ncnc(C)c3C)C2)C1=O (stereo not drawn) | 24.05 |
| Cc1cc(-c2cnc(N3CCC(C(N)=O)CC3)nc2C(C)C)on1 | -12.93 |
| Cc1ccc(CN(Cc2cc(C)no2)C2CC2)cc1 | 2.01 |
| OCC1(NCc2cccc(-n3cccn3)c2)CCOCC1 | -2.38 |
| Cc1ocnc1C(=O)N(C)[C@@H]1CC[C@@H](Oc2ccccc2)[C@@H]1O | 67.27 |
| CC(=O)NCC(=O)N1Cc2cc(C#N)ccc2C1c1cnco1 (stereo not drawn) | -9.91 |
| CCn1nccc1S(=O)(=O)N1CCC2(CCCN(C(C)C)C2=O)C1 (stereo not drawn) | 17.2 |
| Cn1cnnc1S(=O)(=O)C1CCN(C(=O)c2cccs2)CC1 | 25.55 |
| CCN(Cc1ccncc1)CC1(O)CCN(C(=O)c2cccc(C)c2)C1 (stereo not drawn) | 45.73 |
| CCCC1(CO)CCCN(C(=O)CNC(C)=O)C1 (stereo not drawn) | 15.27 |
| CC(=O)N1N=C(c2ccccc2)OC1C(=O)NCCC1=CCCCC1 (stereo not drawn) | 85.54 |
| CCc1nn(C)c(Cl)c1CN(CCOC)Cc1cnn(C)c1 | -0.41 |
| COC(=O)CC(NC(=O)CCCn1cccn1)c1ccc(Cl)cc1 (stereo not drawn) | -18.57 |
| CCOCCCC(=O)NS(=O)(=O)c1ccc(C)s1 | 23.64 |
| CN(Cc1ccccc1F)Cc1cc2c(cc1Br)OCCO2 | 12.68 |
| Cc1cc(C)c(Cn2cncn2)cc1CN1CC[C@H](CO)[C@@H](O)C1 | -64.63 |
| CCn1cnnc1C1CCN(C(=O)COc2ccccc2OC)CC1 | -16.51 |
| COCCC1(CNC(=O)NCC2CCCS2)CCCC1 (stereo not drawn) | 55.39 |
| CCN(C)C[C@@H]1CN(S(=O)(=O)c2cccc(C#N)c2)C[C@@H]1CO | 14.82 |
| O=C(c1ccc(F)cc1)N1CCC2(CCN(Cc3ccccn3)C2=O)C1 (stereo not drawn) | 11.6 |
| CC(C)c1ccc(-n2cc(O)c(C(=O)O)n2)cc1 | 23.16 |
